Measurements published in PubChem BioAssay (NCATS).
Records with an inconclusive call do not appear. The source made the active and inactive calls. Unless noted, calls follow the shape of the dose curve; as a rule, active = well fitted curve in the direction sought with a large enough effect; inconclusive = small, poorly fitted or top-dose-only effect, or another doubt; inactive = no such curve, though single readings can be large; an effect the other way counts as inactive or inconclusive. Square brackets hold non-standard residues; d marks the D form. Peptide text beside a SMILES is read from it. pGlu = O=C1CC[C@@H](C(=O)O)N1

Experiments:
[1] = target: Glutathione peroxidase 1 (Homo sapiens) (UniProt P07203); experiment: Primary qHTS Assay for Inhibitors of Recombinant Selenoprotein Glutathione Peroxidase 1 (GPX1) (AID 1845191); also: nearly all actives have a fitted effect of over 65% in size; as to activity, negative = inhibition: % is scaled to controls: 0 for no effect and ±100 for the full control effect
Outline: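 Recombinant GPX1 (10 nM final) was preincubated with compound for 30 min at room temperature, then reacted with 1 mM GSH, 0.5 mM CHP, 0.5 mM NADPH and 100 nM glutathione reductase; NADPH fluorescence (340/450 nm) was read at 0 and 15 min.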

[2] = target: Phospholipid hydroperoxide glutathione peroxidase GPX4 (Homo sapiens) (UniProt P36969); experiment: Primary qHTS Assay for Inhibitors of Recombinant Selenoprotein Glutathione Peroxidase 4 (GPX4) (AID 1845192); also: nearly all actives have a fitted effect of over 65% in size; also: potency is read from the fitted curve at half-maximal effect
Outline: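 GR-coupled readout: 100 nM GR, 1 mM GSH, 0.5 mM NADPH; NADPH fluorescence (ex 340/em 450 nm) read at t=0 and after 15 min RT. GPX4 200 nM, preincubated 30 min with compound; substrate 0.5 mM CHP.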

[3] = target: Luciferin 4-monooxygenase (Photinus pyralis) (UniProt P08659); experiment: Biochemical firefly luciferase enzyme assay for NPC (AID 624030);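 also: purified P. pyralis luciferase at 10 nM with luciferin and ATP substrate; 0% = DMSO and -100% = full luciferase inhibition by PTC124 control; nearly all actives have a fitted effect of over 70% in size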
Outline: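 Counter-screen for direct inhibition of the luciferase enzyme by approved-drug library compounds, run at 10 nM enzyme in 50 mM Tris acetate (final). Luminescence was read within 5 min of enzyme-buffer addition and normalized to PTC124 versus DMSO (0%).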

[4] = Cellular Toxicity (caspase-3) HepG2 (AID 654);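 also: cells exposed to compound for 16 hours before reading; 0% = DMSO alone and 100% = caspase signal from 100 µM tamoxifen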
Outline: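 HepG2 cells (1500/well) in complete medium were treated with compounds for 16 hr at 37 °C. Caspase-3/7 activity was then read as luminescence from peptide-aminoluciferin cleavage. AC50 came from Hill fits, normalized to DMSO and 100 uM tamoxifen.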

[5] = Cellular Toxicity (caspase-3) HUV-EC-C (AID 656);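 also: 0% = DMSO basal and 100% = 100 µM tamoxifen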
Outline: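 Read-out: luminescence proportional to caspase 3/7 activity, measured 20 min after adding Caspase-Glo 3/7 reagent. Cells (HUV-EC-C) had received compound for 16 hr at 37°C. Increases relative to DMSO and 100 uM tamoxifen gave concentration-response AC50 values.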

[6] = Cell Viability - LYMP2-016 (AID 984); also: % is scaled to controls: 0 for no effect and ±100 for the full control effect; nearly all actives have a fitted effect of over 55% in size
Outline: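 Acute toxicity in a Coriell human lymphoblastoid line is scored as loss of intracellular ATP over 24 h of treatment in complete medium. CellTiter-Glo signal is fitted across concentrations with the Hill equation to give AC50.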

[7] = Cell Viability - LYMP2-018 (AID 985);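 also: compound exposure lasted 24 hr at 37 °C; plate controls were DMSO only for no effect and tetraoctylammonium bromide at 92 µM for full effect; nearly all actives have a fitted effect of over 50% in size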
Outline: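 Human lymphoblastoid cells (2500/well) were pre-incubated 5 hr at 37 C, then exposed to compounds for 24 hr at 37 C in complete medium. Viability was read as intracellular ATP by CellTiter-Glo luminescence; AC50 values came from Hill-equation fits.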

[8] = target: Estrogen receptor (Homo sapiens) (UniProt P03372); experiment: qHTS assay for small molecule agonists of estrogen receptor alpha signaling (AID 588514; calls by dose curve;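 also: 0% = vehicle only and 100% = reference agonist; nearly all actives have a fitted effect of over 70% in size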)
Outline: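 ER-alpha-UAS-bla GripTite HEK 293 cells in medium with 2% charcoal/dextran-treated FBS were treated with compound titrations at 37 C for 18 hrs; beta-lactamase reporter read by CCF4 fluorescence after 2 hrs at RT.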

[9] = target: Vitamin D3 receptor (Homo sapiens) (UniProt P11473); experiment: qHTS assay for small molecule antagonists of vitamin D receptor signaling (AID 588541; calls by dose curve;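 also: receptor activated by calcitriol during compound treatment; % is scaled to controls: 0 for no effect and ±100 for the full control effect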)
Outline: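 VDR-UAS-bla HEK293T cells (2000/well, 2% charcoal-stripped FBS) were treated with titrated compounds plus 1-alpha,25-dihydroxyvitamin D3 (50 nM or 3 nM final) for 16 h at 37 C. CCF4 beta-lactamase fluorescence was read; Hill fits gave IC50.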

[10] = target: Nuclear receptor ROR-gamma (Homo sapiens) (UniProt P51449); experiment: qHTS assay for small molecule antagonists of the retinoid-related orphan receptor gamma (ROR-gamma) signaling pathway (AID 651802); also: % is scaled to controls: 0 for no effect and ±100 for the full control effect; nearly all actives have a fitted effect of over 60% in size
Outline: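 CHO cells carrying TET-inducible ROR-gamma and an ROR response element–luciferase reporter were exposed to compound, then induced with doxycycline. After 16hr at 37C, luminescence was read; lower signal indicates antagonism.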

[11] = qHTS profiling for inhibitors of Plasmodium falciparum proliferation (AID 504749); also: potency is read from the fitted curve at half-maximal effect;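 as to activity, negative = inhibition: 0% = DMSO vehicle and full inhibition = artemisinin control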; as to all read-outs here: nearly all actives have a fitted effect of over 60% in size; conditions: P. falciparum in erythrocytes, SYBR Green DNA, 72 h; for activity, negative = inhibition: at 28.7 µM (top of the series)
Outline: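 P. falciparum-infected erythrocytes (0.3% parasitemia, 2.5% hematocrit final) were exposed to compounds for 72 h at 37 C in 5% CO2, then lysed with SYBR Green buffer overnight at room temperature; parasite DNA fluorescence was normalized to artemisinin and DMSO controls.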

[12] = qHTS assay for small molecule antagonists of peroxisome proliferator-activated receptor delta signaling (AID 588535; active = well fitted inhibition curve with a large enough effect in the signal ratio, with a control signal flat, not every such curve was filed as active; the % refers to the signal ratio;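 as to max response: cells co-treated with a PPAR-delta agonist as stimulator during compound exposure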); conditions: HEK293T PPARd-UAS-bla, beta-lactamase FRET ratio, 18 h; 460 nm channel
Outline: (§1)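 GeneBLAzer PPAR-delta-UAS-bla HEK293T cells in medium with 2% charcoal/dextran FBS were preincubated 5 hrs at 37 C, then given compounds, incubated 18 hrs at 37 C, and read by CCF4 beta-lactamase fluorescence; IC50 from Hill fits.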

[13] = target: Peroxisome proliferator-activated receptor delta (Homo sapiens) (UniProt Q03181); experiment: as above
Outline: as §1

[14] = target: Peroxisome proliferator-activated receptor gamma (Homo sapiens) (UniProt P37231); experiment: qHTS assay for small molecule antagonists of peroxisome proliferator-activated receptor gamma signaling (AID 588537; active = well fitted inhibition curve with a large enough effect in the signal ratio, with a control signal flat, not every such curve was filed as active; the % refers to the signal ratio;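 also: reporter cells co-stimulated with 50 nM rosiglitazone agonist during compound treatment; % of control where 0% means no effect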)
Outline: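 PPAR-gamma-UAS-bla HEK293 cells (3000/well, 1% charcoal/dextran-stripped FBS) were preincubated 6-6.5 h at 37 C, given titrated compounds, then stimulated with 50 nM rosiglitazone for 16 h. Beta-lactamase activity was read with CCF4 dye; IC50 came from Hill fits.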

Luciferin 4-monooxygenase (Photinus pyralis), sequence (P08659 whole entry, looked up): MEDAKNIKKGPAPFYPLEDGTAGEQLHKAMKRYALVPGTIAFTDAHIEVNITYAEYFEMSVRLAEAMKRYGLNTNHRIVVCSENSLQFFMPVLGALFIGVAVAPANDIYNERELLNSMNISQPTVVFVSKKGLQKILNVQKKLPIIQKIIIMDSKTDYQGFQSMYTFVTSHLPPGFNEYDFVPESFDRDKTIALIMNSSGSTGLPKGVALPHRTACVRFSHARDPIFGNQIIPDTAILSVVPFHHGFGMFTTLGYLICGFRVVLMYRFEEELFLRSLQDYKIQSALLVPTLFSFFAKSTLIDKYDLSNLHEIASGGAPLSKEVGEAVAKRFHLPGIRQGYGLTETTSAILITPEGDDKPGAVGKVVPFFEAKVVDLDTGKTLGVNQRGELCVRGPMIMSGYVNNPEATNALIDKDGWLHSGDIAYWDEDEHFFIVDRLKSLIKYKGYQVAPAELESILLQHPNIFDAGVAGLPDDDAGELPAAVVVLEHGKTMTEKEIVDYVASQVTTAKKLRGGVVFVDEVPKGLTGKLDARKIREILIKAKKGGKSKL
Glutathione peroxidase 1 (Homo sapiens), sequence (P07203 whole entry, looked up): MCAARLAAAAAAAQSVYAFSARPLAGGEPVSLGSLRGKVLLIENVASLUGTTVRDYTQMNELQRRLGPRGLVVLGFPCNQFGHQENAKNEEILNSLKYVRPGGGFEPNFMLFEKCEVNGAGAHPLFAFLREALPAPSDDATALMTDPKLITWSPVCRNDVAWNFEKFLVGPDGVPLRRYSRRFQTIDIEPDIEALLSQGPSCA
Phospholipid hydroperoxide glutathione peroxidase GPX4 (Homo sapiens), sequence (P36969 whole entry, looked up): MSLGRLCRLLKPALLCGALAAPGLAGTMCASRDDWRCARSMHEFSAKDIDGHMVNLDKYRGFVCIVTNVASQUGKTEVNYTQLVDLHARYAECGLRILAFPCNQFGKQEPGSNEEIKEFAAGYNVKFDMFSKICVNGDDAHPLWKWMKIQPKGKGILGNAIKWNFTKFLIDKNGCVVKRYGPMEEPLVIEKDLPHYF
Vitamin D3 receptor (Homo sapiens), sequence (P11473 whole entry, looked up): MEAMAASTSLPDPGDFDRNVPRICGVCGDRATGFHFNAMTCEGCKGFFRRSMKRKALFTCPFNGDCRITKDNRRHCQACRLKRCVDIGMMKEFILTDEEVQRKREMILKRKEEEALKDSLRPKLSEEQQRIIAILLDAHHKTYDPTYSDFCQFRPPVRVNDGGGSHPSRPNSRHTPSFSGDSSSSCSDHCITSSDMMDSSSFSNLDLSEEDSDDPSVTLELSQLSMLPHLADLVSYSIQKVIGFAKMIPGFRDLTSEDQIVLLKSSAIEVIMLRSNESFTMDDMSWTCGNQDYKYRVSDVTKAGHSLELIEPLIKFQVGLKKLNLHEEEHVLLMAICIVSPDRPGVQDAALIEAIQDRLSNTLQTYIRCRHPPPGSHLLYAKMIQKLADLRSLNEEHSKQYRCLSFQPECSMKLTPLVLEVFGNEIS
Nuclear receptor ROR-gamma (Homo sapiens), sequence (P51449 whole entry, looked up): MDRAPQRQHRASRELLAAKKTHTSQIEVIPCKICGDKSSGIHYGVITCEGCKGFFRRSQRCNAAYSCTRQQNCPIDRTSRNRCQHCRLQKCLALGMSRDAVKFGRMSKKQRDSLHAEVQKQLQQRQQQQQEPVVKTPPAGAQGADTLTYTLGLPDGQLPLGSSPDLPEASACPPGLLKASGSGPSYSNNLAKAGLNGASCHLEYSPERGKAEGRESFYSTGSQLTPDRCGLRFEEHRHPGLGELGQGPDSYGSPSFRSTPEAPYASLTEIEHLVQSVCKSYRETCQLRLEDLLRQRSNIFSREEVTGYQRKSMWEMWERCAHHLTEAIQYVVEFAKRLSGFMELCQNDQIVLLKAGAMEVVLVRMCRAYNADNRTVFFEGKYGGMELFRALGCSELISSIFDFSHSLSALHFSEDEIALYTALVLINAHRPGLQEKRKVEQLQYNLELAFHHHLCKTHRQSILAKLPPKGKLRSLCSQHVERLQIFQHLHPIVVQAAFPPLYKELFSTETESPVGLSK
Estrogen receptor (Homo sapiens), sequence (P03372 whole entry, looked up): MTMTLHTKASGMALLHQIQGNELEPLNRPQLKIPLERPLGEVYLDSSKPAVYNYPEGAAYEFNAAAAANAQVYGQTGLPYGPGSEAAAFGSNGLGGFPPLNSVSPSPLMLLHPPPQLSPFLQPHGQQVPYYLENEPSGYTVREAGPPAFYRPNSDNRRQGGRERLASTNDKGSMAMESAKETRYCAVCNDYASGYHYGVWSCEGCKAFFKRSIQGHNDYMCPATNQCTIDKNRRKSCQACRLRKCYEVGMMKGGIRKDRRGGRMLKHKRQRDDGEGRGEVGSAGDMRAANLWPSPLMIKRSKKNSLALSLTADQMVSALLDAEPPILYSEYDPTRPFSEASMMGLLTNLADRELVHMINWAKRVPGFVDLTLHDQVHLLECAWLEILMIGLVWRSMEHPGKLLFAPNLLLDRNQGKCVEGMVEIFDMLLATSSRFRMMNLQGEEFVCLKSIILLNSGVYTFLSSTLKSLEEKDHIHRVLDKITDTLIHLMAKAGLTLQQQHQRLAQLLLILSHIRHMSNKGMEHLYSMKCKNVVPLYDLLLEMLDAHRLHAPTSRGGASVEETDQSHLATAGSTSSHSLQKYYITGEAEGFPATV
Peroxisome proliferator-activated receptor gamma (Homo sapiens), sequence (P37231 whole entry, looked up): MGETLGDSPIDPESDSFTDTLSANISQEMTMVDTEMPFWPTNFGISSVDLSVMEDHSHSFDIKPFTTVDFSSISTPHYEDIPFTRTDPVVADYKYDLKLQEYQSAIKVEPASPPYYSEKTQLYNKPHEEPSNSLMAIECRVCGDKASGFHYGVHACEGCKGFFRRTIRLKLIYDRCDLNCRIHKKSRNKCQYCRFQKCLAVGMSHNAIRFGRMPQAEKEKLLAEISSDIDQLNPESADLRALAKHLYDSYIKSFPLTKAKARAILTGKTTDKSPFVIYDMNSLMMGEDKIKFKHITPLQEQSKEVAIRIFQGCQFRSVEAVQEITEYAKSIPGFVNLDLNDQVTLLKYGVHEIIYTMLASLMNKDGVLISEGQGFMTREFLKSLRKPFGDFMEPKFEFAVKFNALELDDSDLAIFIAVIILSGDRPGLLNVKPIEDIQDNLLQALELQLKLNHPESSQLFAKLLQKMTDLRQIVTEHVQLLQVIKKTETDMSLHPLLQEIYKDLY
Peroxisome proliferator-activated receptor delta (Homo sapiens), sequence (Q03181 whole entry, looked up): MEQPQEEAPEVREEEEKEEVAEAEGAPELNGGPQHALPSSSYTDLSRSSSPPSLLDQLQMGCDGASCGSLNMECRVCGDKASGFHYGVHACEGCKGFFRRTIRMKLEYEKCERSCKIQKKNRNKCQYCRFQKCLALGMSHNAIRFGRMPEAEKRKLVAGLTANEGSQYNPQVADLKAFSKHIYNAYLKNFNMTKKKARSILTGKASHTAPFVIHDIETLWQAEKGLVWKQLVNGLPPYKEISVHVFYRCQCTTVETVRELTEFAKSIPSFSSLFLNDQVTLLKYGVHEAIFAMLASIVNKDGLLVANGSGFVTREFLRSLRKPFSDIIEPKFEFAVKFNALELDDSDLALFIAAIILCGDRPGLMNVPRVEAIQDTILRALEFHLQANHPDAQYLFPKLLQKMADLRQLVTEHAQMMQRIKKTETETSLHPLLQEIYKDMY

CN(C)CCCOc1ccc(-c2ccc3ncc4c(c3c2)n(C2CCOCC2)c(=O)n4C)cn1
inactive: Potency [1] | Potency [2]

CC(C)CC(NC(=O)CNC(=O)C(Cc1ccc(O)cc1)NC(=O)C(CO)NC(=O)C(Cc1c[nH]c2ccccc12)NC(=O)C(Cc1cnc[nH]1)NC(=O)C1CCC(=O)N1)C(=O)NC(CCCN=C(N)N)C(=O)N1CCCC1C(=O)NCC(N)=O (centres undefined)
inactive: Potency [3] | Potency [1] | Potency [2]

O[C@@H]([C@H](O)[C@@H](O)CBr)[C@@H](O)CBr
inactive: outcome [4] | outcome [5] | Potency [6] | Potency [7] | Potency [8] | outcome [9] | Potency [10] | Potency [1] | Potency [2]

CCCCCCCCCC(=O)OCCN1CCN(CC/C=C2/c3ccccc3Sc3ccc(Cl)cc32)CC1
active: Potency [2] 2.24 µM

CCNC(=O)[C@H]1CCCN1C(=O)[C@H](CCCN=C(N)N)NC(=O)[C@H](CC(C)C)NC(=O)[C@H](CC(C)C)NC(=O)[C@@H](Cc1ccc(O)cc1)NC(=O)[C@H](CO)NC(=O)[C@@H](Cc1c[nH]c2ccccc12)NC(=O)[C@H](Cc1cnc[nH]1)NC(=O)[C@@H]1CCC(=O)N1 ([pGlu]H[dW]S[dY]LLR[dP]-NHEt)
inactive: Potency [3] | Potency [1]

CC(C)CN(C[C@@H](OP(=O)(O)O)[C@H](Cc1ccccc1)NC(=O)O[C@@H]1CCOC1)S(=O)(=O)c1ccc(N)cc1
inactive: Potency [3] | Potency [1] | activity, negative = inhibition ([11]; parasite line A) -4.75% | activity, negative = inhibition ([11]; parasite line B) 9.93%

CC(=O)O[C@@]12CO[C@@H]1C[C@H](O)[C@@]1(C)C(=O)[C@H](O)C3=C(C)[C@@H](OC(=O)C(O)[C@@H](NC(=O)OC(C)(C)C)c4ccccc4)C[C@@](O)([C@@H](OC(=O)c4ccccc4)[C@H]21)C3(C)C (some centres undefined)
active: Potency ([11]; parasite line A) 31.6 nM | Potency ([11]; parasite line B) 28.2 nM
inactive: Potency [3] | Potency [1]

CONC(=O)c1ccccc1Nc1cc(Nc2cc(C)nn2C(C)C)ncc1Cl
inactive: Potency [1]

CC(C)(O)C1CCC(Nc2ccc3ncc(-c4cccc(C(F)(F)F)c4)n3n2)CC1 (centres undefined)
inactive: Potency [1]

CCC(=O)O[C@@H](OP(=O)(CCCCc1ccccc1)CC(=O)N1C[C@H](C2CCCCC2)C[C@H]1C(=O)O)C(C)C (some centres undefined)
inactive: Potency [3] | activity, negative = inhibition [1] 2.57% [at 9.52 µM] | activity, negative = inhibition ([11]; parasite line A) -6.06% | activity, negative = inhibition ([11]; parasite line B) -3.37%

CC1(C)S[C@@H]2[C@H](NC(=O)COc3ccccc3)C(=O)N2[C@H]1C(=O)O
inactive: Potency [13] | outcome [14] | outcome [9] | Potency [3] | Potency [1] | activity, negative = inhibition ([11]; parasite line A) 4.88% | activity, negative = inhibition ([11]; parasite line B) 4.38%
39.2%: max response [12]
